Assay [1] is described as follows: qHTS for differential inhibitors of proliferation of Plasmodium falciparum line HB3 (AID 1886).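 Also: parasites grown with compound for 72 h before SYBR Green readout.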 Also: potency is read from the fitted curve at half-maximal effect. The following applies: Potency: Plasmodium falciparum HB3 proliferation inhibition. In general terms: In qHTS, concentration-response curves come from the screen itself.
The target of assay [2] is Ferritin light chain (Equus caballus) (UniProt P02791). The assay is described as follows: qHTS Validation Assay for Identification of Novel General Anesthetics (AID 2323). Also: series mostly up to about 77 µM. The method in brief:
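Competitive displacement of the profluorescent anesthetic 1-AMA (50% saturated, PBS) from 10 uM apoferritin, 10 min, room temperature. Activity is normalized 380/535 nm fluorescence; concentration-response fitted with a four-parameter Hill equation.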

Assay [3] concerns the target ATP-dependent DNA helicase Q1 (Homo sapiens) (UniProt P46063). The assay is described as follows: qHTS Validation Assay for Inhibitors of RecQ-Like Dna Helicase 1 (RECQ1) (AID 2353). The procedure, abridged:
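50 nM RECQ1T1 preincubated 15 min with compound in Tris pH 8.0 buffer with MgCl2, DTT, Tween-20 and 2.5 ug/ml poly(dI-dC); started with 200 nM TAMRA/BHQ-2 forked duplex and 2 mM ATP. Unwinding read as fluorescence (525/598 nm), two reads 2 h apart.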

Assay [4] can be described thus: Cytometric Cell-Based qHTS for Inhibitors of the mTORC1 Signaling Pathway in MEF (Tsc2-/-, p53-/-) Cells (AID 2660).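 Also: percent of cells above a phospho-rpS6 to PI ratio cutoff in each well; series mostly up to about 38 µM.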 The method in brief: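 Immunofluorescence qHTS of rpS6 Ser235/236 phosphorylation: MEFs (Tsc2-/-, p53-/-) treated 24 h, 37 C, in DMEM + 10% FBS. Alexa-488 signal normalized to PI count, referenced to rapamycin (7.5 nM) and DMSO; PI cell number recorded for viability.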

Assay [5] is described as follows: High Content Imaging Cell-Based qHTS for Inhibitors of the mTORC1 Signaling Pathway in MEF (Tsc2-/-, p53-/-) Cells (AID 2666). The method in brief: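 Phospho-rpS6 (Ser235/236) immunofluorescence, normalized and scored as % positive cells using rapamycin and DMSO controls, was read in empty-vector Tsc2-/-, p53-/- MEFs after 24 h compound exposure at 37 C; propidium iodide counted cells.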

The nature of assay [6]: High Content Imaging Cell-Based qHTS for Inhibitors of the mTORC1 Signaling Pathway in MEF Cells (AID 2667).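 Also: Tsc2-/- p53-/- MEFs stably re-expressing wild-type Tsc2 exposed 24 h; series mostly up to about 38 µM.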 The procedure, abridged:
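WT MEFs (Tsc2-/-, p53-/- re-expressing Tsc2), in DMEM + 10% FBS, were treated with compound for 24 h at 37 C. Cells were then fixed and stained for phospho-rpS6 Ser235/236 with propidium iodide as cell count. Values are % positive cells, with thresholds set against rapamycin-treated cells.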

A short description of assay [7]: Cytometry Cell-Based qHTS for Inhibitors of the mTORC1 Signaling Pathway in MEF cells (AID 2668).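 Also: Tsc2-/- p53-/- mouse embryonic fibroblasts stably re-expressing wild-type Tsc2; percent cells positive for phospho-rpS6 Ser235/236 relative to propidium iodide stain; series mostly up to about 38 µM.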 The procedure, abridged:
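Phospho-rpS6 (Ser235/236) immunofluorescence over PI signal, scored as % positive cells using thresholds from 7.5 nM rapamycin and DMSO wells, after 24 h compound exposure of WT-Tsc2-rescued Tsc2-/-, p53-/- MEFs. PI cell count recorded for viability.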

In assay [8] the target is Ubiquitin carboxyl-terminal hydrolase 2 (Homo sapiens) (UniProt O75604). The assay is described as follows: qHTS Validation Assay for Inhibitors of Ubiquitin-specific Protease USP2a Using CHOP2 as the Reporter (AID 463106). The procedure, abridged:
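USP2 core (10 nM final) was preincubated with compound 30 min at RT in pH 8.0 Tris/CaCl2/beta-ME/CHAPS buffer. Ub-CHOP2 and reporter substrate (25 nM final each) were then added, with fluorescence (Ex 485/Em 531) read after 60 min. Data were normalized to NEM full inhibition and fitted to concentration-response curves.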

Assay [9] has as its target DNA polymerase III PolC-type (Bacillus subtilis (strain 168)) (UniProt P13267). Briefly: qHTS Validation Assay for the Inhibitors of DNA Replication in Gram-Positive Bacteria (AID 485295).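 Also: reconstituted holoenzyme with PolC plus beta clamp SSB and primase; PicoGreen fluorescence of double-stranded DNA made on primed circular M13 template; series mostly up to about 57 µM.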 The method in brief:
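Double-stranded DNA product detected by PicoGreen fluorescence after EDTA quench. Compound incubated with B. subtilis holoenzyme (PolC, beta subunit, SSB, primase) before substrate addition; primed replication of M13Gori with dNTPs and NTPs at room temperature; DMSO defines 0% inhibition.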

Assay [10] deals with Tumor susceptibility gene 101 protein (Homo sapiens) (UniProt Q99816). Briefly: qHTS Validation Assay for Iinhibitors of HIV-1 Budding by Blocking the Interaction of PTAP/TSG101 (AID 485342; calls by dose curve). The method in brief: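 Fluorescence polarization of 50 nM FITC-PTAP peptide bound to 10 uM Tsg101 binding domain was read after 20 min room-temperature incubation with compounds, in 10 mM HEPES pH 7.5, 0.15 M NaCl, 0.01% Tween 20.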
Tumor susceptibility gene 101 protein (Homo sapiens), sequence (Q99816 whole entry, looked up, the tested form may be a part): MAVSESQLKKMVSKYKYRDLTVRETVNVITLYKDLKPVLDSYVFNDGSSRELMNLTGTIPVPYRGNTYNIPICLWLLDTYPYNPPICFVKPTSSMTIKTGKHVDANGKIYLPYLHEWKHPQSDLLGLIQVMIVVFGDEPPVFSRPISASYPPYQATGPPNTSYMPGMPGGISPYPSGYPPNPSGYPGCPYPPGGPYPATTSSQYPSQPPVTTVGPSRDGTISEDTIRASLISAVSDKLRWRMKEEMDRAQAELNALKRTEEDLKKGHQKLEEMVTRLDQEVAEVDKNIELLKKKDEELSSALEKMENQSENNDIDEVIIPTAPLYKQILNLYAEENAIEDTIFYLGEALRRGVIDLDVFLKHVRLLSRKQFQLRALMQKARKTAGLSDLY

Assay [11] deals with Beta-2 adrenergic receptor (Homo sapiens) (UniProt P07550). Briefly: qHTS validation assay of beta-arrestin-biased ligands of beta2-adrenergic receptor (AID 485366). The method in brief: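 Arrestin-recruitment (Tango) reporter: ligand-bound beta2-AR recruits beta-arrestin, releasing tTA, which upregulates luciferase. Titrations of up to 46 microM incubated 18 hr at 37 degrees C before luminescent readout.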
Beta-2 adrenergic receptor (Homo sapiens), sequence (P07550 whole entry, looked up): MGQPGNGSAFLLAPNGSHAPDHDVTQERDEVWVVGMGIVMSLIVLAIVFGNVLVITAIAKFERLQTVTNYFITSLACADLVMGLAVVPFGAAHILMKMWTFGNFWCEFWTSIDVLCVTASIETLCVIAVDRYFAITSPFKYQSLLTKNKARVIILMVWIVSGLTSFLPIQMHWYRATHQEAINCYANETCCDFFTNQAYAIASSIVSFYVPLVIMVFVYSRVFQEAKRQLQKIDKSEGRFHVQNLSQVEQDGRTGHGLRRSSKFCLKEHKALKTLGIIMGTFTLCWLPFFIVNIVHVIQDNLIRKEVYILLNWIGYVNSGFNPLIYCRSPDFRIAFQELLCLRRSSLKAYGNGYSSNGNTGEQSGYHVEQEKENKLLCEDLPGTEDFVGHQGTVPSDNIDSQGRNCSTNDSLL

Assay [12] is described as follows: Validation screen for small molecules that induce DNA re-replication in MCF 10A normal breast cells (AID 463097). Also: nearly all actives have a fitted effect of over 60% in size. Also: potency is read from the fitted curve at half-maximal effect. The procedure, abridged: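 Read-out is Hoechst total nuclear intensity by fluorescence scanning imager, flagging increased high-DNA-content nuclei. Compounds were incubated with MCF 10A cells for 48 hr (37 C, 5% CO2) before 40 min staining.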
A short description of assay [13]: Quantitative high throughput screen for delayed death inhibitors of the malarial parasite plastid, 96 hour incubation (AID 488745). Also: nearly all actives have a fitted effect of over 70% in size. Also: potency is read from the fitted curve at half-maximal effect. The procedure, abridged:
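Growth of reporter-bearing P. falciparum in red cells is measured after 96 h with compound, covering two erythrocytic cycles. Luminescence from the integrated luciferase serves as the growth signal.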

Assay [14] can be described thus: Quantitative high throughput screen for delayed death inhibitors of the malarial parasite plastid, 48 hour incubation (AID 488752). Also: nearly all actives have a fitted effect of over 65% in size. Also: potency is read from the fitted curve at half-maximal effect. The method in brief: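 One parasite generation (48 h, 37 C, 5% CO2) of luciferase-reporter P. falciparum in erythrocytes is run with test compound; decreased luminescence indicates inhibited growth.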
Assay [15] deals with Thioredoxin reductase 1, cytoplasmic (Rattus norvegicus) (UniProt O89049). Briefly: qHTS Assay for Substrates of Mammalian Selenoprotein Thioredoxin Reductase 1 (TrxR1) (AID 488772).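 Also: NADPH fluorescence in the first read after selenite addition and not the 8 min delta; series mostly up to about 57 µM; a drop in NADPH fluorescence below the no-compound background marks a TrxR1 substrate.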 The procedure, abridged: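 Quantitative HTS in Tris-HCl buffer at pH 7.5 with EDTA and Tween-20, using rat TrxR1, 400 uM NADPH and 400 uM selenite (final). A fall in initial NADPH fluorescence relative to background marked substrate behaviour.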
Thioredoxin reductase 1, cytoplasmic (Rattus norvegicus), sequence (O89049 whole entry, looked up): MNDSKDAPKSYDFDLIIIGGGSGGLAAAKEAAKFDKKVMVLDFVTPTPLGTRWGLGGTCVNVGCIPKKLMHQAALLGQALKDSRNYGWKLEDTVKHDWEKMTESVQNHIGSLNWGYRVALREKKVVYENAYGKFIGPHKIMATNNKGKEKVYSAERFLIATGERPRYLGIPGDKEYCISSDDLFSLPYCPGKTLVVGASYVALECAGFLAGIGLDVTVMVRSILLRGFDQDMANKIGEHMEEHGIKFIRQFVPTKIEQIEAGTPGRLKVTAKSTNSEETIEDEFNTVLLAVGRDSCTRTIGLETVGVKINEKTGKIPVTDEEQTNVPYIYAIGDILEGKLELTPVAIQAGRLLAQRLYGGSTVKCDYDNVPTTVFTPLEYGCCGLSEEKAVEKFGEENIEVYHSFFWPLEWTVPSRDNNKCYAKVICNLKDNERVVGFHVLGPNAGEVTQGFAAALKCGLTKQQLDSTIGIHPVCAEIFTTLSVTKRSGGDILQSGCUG

A short description of assay [16]: qHTS Validation Assay to Find Inhibitors of Chronic Active B-Cell Receptor Signaling (AID 485345; active = well fitted curve in the direction sought with a large enough effect in the main read-out, with a control signal flat, not every such curve was filed as active). The method in brief: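 TMD8 ABC-DLBCL cells stably carrying doxycycline-inducible IkappaBalpha–green luciferase fusion plus unfused red luciferase; compounds 46 uM to 3 nM, 4 h at 37C with doxycycline. Corrected green/red luminescence ratio normalized to 10 uM MG-132 and basal cell wells; curves fitted.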

Assay [17] deals with ATP-dependent 6-phosphofructokinase (Trypanosoma brucei brucei) (UniProt O15648). Briefly: qHTS Validation Assay to Find Inhibitors of T. brucei phosphofructokinase (AID 485368). The following applies: outcome: dose series up to 57.5 µM. The procedure, abridged:
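Steps: substrate mix (0.5 mM F6P, 0.1 mM ATP, MgCl2, TEA pH 8.0); compound; 1.25 nM T. brucei PFK; 45 min RT; ATP depletion 10 min; ADP-to-ATP detection 10 min; luminescence read; curve fitting and classification.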

Assay [18] concerns the target RecQ-like DNA helicase BLM (Homo sapiens) (UniProt P54132). The assay is described as follows: qHTS Validation Assay for Inhibitors of Bloom's syndrome helicase (BLM) (AID 2364). The method in brief:
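50 nM BLM preincubated 15 min at room temperature with compound in pH 8.0 Tris buffer containing 2.5 ug/ml poly(dI-dC); started with 200 nM TAMRA/BHQ-2 forked duplex and 2 mM ATP (final). Unwinding read as TAMRA fluorescence increase, two reads 2 h apart.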

Records with an inconclusive call do not appear. Activity calls are given as the source filed them. Unless noted, calls follow the shape of the dose curve; as a rule, active = well fitted curve in the direction sought with a large enough effect; inconclusive = small, poorly fitted or top-dose-only effect, or another doubt; inactive = no such curve, though single readings can be large; an effect the other way counts as inactive or inconclusive.

ATP-dependent 6-phosphofructokinase (Trypanosoma brucei brucei), sequence (O15648 whole entry, looked up): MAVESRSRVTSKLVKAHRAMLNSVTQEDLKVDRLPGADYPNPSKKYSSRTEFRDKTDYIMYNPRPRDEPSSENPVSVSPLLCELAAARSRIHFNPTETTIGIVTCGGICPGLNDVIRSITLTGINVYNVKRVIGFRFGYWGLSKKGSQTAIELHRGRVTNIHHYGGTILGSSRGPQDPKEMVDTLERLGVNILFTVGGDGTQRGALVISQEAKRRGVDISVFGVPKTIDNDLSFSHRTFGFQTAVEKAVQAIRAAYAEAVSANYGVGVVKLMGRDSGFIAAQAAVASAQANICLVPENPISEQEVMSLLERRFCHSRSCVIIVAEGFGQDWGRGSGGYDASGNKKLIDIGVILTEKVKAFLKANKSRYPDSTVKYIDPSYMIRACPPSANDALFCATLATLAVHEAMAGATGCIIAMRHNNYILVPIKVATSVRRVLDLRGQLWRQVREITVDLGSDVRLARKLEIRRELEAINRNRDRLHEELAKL
ATP-dependent DNA helicase Q1 (Homo sapiens), sequence (P46063 whole entry, looked up): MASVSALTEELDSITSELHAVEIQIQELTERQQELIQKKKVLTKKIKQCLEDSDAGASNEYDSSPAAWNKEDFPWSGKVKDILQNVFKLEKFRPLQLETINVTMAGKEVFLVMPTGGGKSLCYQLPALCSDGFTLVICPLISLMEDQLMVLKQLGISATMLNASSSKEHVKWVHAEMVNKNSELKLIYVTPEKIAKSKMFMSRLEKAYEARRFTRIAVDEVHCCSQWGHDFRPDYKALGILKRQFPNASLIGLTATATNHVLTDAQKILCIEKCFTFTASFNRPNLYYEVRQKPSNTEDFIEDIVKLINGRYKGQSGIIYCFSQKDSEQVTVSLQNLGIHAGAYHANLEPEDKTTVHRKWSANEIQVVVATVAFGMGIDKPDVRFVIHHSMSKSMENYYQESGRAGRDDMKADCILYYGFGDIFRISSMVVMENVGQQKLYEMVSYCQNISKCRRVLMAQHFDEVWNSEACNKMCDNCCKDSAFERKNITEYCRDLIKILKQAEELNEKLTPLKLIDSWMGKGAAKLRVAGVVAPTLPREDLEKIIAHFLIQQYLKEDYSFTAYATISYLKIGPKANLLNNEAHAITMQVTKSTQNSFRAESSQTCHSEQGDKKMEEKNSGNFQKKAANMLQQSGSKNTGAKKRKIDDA
Ubiquitin carboxyl-terminal hydrolase 2 (Homo sapiens), sequence (O75604 whole entry, looked up): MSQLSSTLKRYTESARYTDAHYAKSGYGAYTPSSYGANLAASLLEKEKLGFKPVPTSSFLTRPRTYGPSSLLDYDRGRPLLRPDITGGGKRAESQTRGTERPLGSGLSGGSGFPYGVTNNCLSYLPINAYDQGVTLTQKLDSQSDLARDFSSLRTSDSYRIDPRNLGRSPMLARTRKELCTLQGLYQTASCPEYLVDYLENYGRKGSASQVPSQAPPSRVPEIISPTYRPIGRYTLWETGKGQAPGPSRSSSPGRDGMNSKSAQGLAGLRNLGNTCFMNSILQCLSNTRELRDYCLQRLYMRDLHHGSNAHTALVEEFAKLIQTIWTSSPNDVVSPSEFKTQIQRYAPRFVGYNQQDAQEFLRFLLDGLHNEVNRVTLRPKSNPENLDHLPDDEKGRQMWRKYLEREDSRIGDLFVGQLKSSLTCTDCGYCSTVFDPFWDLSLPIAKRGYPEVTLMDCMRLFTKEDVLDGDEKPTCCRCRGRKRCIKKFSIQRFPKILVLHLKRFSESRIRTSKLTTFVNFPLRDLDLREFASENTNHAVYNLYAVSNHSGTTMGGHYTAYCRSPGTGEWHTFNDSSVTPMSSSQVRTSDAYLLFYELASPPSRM
Ferritin light chain (Equus caballus), sequence (P02791 2-175 limits assumed): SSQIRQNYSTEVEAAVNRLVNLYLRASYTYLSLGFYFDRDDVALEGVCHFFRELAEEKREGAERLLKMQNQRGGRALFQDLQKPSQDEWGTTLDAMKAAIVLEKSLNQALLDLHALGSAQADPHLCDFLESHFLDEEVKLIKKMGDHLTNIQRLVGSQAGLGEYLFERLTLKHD
DNA polymerase III PolC-type (Bacillus subtilis (strain 168)), sequence (P13267 whole entry, looked up): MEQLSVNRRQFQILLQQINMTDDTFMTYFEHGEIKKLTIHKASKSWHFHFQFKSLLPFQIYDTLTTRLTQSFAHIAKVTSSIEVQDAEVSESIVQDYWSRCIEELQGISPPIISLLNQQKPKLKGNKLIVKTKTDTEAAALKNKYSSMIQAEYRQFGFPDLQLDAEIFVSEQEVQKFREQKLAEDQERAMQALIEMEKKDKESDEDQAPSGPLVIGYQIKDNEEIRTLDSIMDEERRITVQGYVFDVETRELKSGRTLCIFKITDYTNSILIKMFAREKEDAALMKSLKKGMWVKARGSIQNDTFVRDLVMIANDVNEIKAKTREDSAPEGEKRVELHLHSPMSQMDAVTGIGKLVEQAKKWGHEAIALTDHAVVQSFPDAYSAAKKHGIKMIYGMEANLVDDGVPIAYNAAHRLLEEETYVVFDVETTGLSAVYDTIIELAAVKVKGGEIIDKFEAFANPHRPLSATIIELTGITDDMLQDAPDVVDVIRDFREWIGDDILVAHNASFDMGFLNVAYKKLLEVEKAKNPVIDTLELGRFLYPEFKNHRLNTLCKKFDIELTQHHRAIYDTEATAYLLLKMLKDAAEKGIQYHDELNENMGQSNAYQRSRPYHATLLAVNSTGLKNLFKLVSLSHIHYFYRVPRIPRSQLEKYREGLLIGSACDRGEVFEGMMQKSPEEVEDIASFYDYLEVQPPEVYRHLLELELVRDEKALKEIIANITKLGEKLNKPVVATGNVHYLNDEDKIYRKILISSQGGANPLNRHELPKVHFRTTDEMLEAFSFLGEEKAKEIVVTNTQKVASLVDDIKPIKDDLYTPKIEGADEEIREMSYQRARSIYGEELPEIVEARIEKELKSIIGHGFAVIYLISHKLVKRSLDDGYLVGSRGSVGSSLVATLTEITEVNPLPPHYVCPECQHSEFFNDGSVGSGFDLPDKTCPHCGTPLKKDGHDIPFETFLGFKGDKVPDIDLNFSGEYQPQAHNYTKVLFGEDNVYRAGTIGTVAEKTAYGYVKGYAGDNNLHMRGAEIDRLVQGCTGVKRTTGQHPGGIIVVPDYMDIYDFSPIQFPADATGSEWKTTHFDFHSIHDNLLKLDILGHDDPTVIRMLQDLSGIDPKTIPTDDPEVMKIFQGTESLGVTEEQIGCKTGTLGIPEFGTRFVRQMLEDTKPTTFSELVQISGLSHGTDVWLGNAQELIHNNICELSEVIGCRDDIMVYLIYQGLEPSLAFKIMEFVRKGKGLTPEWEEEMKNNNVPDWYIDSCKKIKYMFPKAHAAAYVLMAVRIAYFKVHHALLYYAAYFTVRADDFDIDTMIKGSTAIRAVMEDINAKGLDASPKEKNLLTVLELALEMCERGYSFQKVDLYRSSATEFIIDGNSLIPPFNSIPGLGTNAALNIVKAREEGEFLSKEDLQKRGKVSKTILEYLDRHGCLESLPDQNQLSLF

Turning to `CCCCNc1c(C(=O)OCC)c(C)nc2c1cnn2CC`, in [1], the Potency was 12.6 µM (active). Besides, the compound was called inactive in [2], in assay [4], in [8], in [10] and in [11]. The Potency result in assay [3], in assay [5], in [6], in assay [7] and in assay [9] was “inactive” throughout.

In the case of `Nc1ncn([C@@H]2O[C@H](CO)[C@@H](O)[C@H]2O)c(=O)n1`, the Potency result in assay [1], in assay [3], in assay [5], in assay [9], in assay [13] and in assay [14] was “inactive” throughout. Moreover, the compound was classed as inactive in assay [2], in assay [8], in [10], in assay [11] and in assay [15]. Further, the Potency in assay [12] is 3.16 µM (active).

Consider `CCN(CC)CCNC(=O)c1ccc(NC(C)=O)cc1`, for which the Potency result in assay [1], in assay [3], in assay [5], in [6], in assay [7] and in assay [12] was “inactive” in each case. Also, the Potency result in assay [9], in assay [16], in [13] and in [14] was “inactive” each time. For the same compound, the compound was classed as inactive in assay [2], in assay [4], in assay [8], in [10], in [11] and in [17]. For the same compound, the outcome in [15] was inactive.

For the compound `CCN(CC)CCNC(=O)c1cc(S(C)(=O)=O)ccc1OC`, the Potency entry in assay [1], in [3], in assay [5], in [6], in assay [7] and in [12] was “inactive” throughout. Further, the Potency entry in [9], in assay [16], in assay [13] and in [14] was “inactive” each time. Also, the call in assay [2], in assay [4], in assay [8], in assay [10], in assay [11] and in [15] was inactive.

As to `CO[C@@]1(NC(=O)CSCC#N)C(=O)N2C(C(=O)O)=C(CSc3nnnn3C)CS[C@@H]21`, the Potency entry in assay [1], in assay [3], in [5], in assay [6], in [7] and in [12] was “inactive” in each case. The Potency entry in assay [9], in assay [16], in assay [13] and in [14] was “inactive” throughout. Further, the result in assay [2], in assay [4], in [8], in [10], in assay [11] and in assay [17] was inactive. In addition, the outcome in assay [15] was inactive.

With `O=C1CC2(CCCC2)CC(=O)N1CCCCN1CCN(c2ncccn2)CC1`, the Potency entry in assay [1], in assay [18], in assay [5], in assay [6], in assay [7] and in assay [12] was “inactive” each time. Further, the Potency entry in assay [9], in assay [16], in assay [13] and in [14] was “inactive” in each case. For the same compound, the compound was called inactive in assay [2], in assay [4], in assay [8], in assay [10], in assay [11] and in [15].

Regarding `COc1cc(C(=O)OCCCN2CCCN(CCCOC(=O)c3cc(OC)c(OC)c(OC)c3)CC2)cc(OC)c1OC`, the Potency in assay [1] is 8.91 µM (active); in assay [13] it was 6.57 µM (active); in assay [14] it was 13.1 µM (active). Further, the result in [2], in assay [4], in [8], in [10], in [11] and in assay [15] was inactive. Also, the Potency result in assay [3], in [18], in assay [5] and in assay [9] was “inactive” throughout.

Regarding `CCCCNc1ccc(C(=O)OCCN(C)C)cc1`, the Potency entry in assay [1], in [3], in [5], in assay [6], in assay [7] and in assay [9] was “inactive” throughout. The Potency result in assay [16] and in assay [14] was “inactive” throughout. Also, the call in assay [2], in [4], in assay [8], in assay [10], in [11] and in assay [17] was inactive. In addition, the outcome in assay [15] was inactive.

For `COCCc1ccc(OCC(O)CNC(C)C)cc1` (configuration not stated), the Potency result in [1], in assay [3], in assay [5], in [6], in [7] and in assay [12] was “inactive” throughout. Moreover, the Potency entry in assay [9], in [16], in assay [13] and in assay [14] was “inactive” each time. Also, the result in [2], in assay [4], in [8], in assay [10] and in assay [15] was inactive.
